Assay outcomes deposited in PubChem BioAssay by The Scripps Research Institute Molecular Screening Center.
FBW7 act – FBW7 E3 ligase activators, primary screen, biochemical, AlphaScreen, human; AlphaScreen FBW7–phospho-cyclin E peptide binding, activator screen; AID 1259310, 2017; normalized activity (activation), % at 26.1 µM; 650,000 tested, 0.13% active; in the data active means normalized activity above about 1.9%;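 further: purified mutant Fbw7 with reduced substrate affinity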
Target sequence (Q969H0 whole entry, looked up): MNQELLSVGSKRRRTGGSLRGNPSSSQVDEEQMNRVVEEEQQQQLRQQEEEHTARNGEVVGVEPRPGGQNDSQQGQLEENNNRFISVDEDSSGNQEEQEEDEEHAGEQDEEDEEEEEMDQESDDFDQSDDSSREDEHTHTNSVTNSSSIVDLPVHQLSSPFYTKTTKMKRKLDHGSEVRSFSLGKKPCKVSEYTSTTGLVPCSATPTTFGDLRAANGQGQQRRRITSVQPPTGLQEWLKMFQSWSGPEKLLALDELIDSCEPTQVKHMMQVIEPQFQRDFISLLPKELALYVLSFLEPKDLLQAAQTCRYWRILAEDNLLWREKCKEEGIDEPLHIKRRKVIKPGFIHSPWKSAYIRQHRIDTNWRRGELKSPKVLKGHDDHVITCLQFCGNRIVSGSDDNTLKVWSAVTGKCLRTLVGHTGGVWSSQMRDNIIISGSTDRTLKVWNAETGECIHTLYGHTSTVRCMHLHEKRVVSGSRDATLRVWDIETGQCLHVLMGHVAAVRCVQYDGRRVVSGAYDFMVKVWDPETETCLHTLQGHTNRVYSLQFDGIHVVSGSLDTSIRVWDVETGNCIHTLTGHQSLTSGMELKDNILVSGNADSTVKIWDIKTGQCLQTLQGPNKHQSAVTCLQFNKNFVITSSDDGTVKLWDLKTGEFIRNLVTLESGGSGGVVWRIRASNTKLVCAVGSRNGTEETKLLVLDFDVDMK
MITF inh – MITF inhibitors, primary screen, biochemical, AlphaScreen, human | AlphaScreen MITF homodimerization, bead proximity signal | inhibition, % at 2.6 µM | 650,000 tested, 0.91% active | AID 1259374, 2018; in the data active means inhibition above about 50%
GPR151 activ – activators of human GPR151, primary screen, cell-based, PathHunter beta-arrestin, luminescence. G-protein coupled receptor 151 (Homo sapiens), Q8TDV0. PathHunter beta-arrestin GPR151 cells. activation, % at 11.2 µM. 650,000 tested, 1% active. AID 1508602, 2020; in the data active means activation above about 4.9%
TEAD-YAP block – TEAD-YAP interaction inhibition, primary screen, TEAD-YAP interaction inhibitor project, luminescence, HEK-TIYL cells | AID 1259422, 2018 | 640,000 tested, 1.4% active | TEAD-Gal4/YAP UAS-luciferase luminescence | inhibition, % at 9.12 µM; in the data active means inhibition above about 32%
MITF inh conf – MITF inhibitors, retest of hits, confirmation, biochemical, AlphaScreen, triplicate; AID 1259372, 2018; shares compounds with MITF inh; inhibition, % at 2.6 µM; AlphaScreen MITF homodimerization, biotin/His-MITF beads; 4,700 tested, 16% active;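 active means inhibition above a cutoff derived from the DMSO control wells, cut at about 28% in these data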;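 further: inhibitors lower the bead chemiluminescence by keeping MITF from dimerizing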
AS interf DR – AlphaScreen optical interference compounds, dose response, counter-screen, biochemical, HTS; shares compounds with MITF inh; AlphaScreen optical interference counterscreen, cell-free; IC50, µM; 480 tested, 6% active; call rule not given here
AlphaScreen intf2 – AlphaScreen optical interference compounds, counter-screen for MITF inhibitor project, biochemical, triplicate. shares compounds with MITF inh. LysRS AlphaScreen counterscreen, signal interference. inhibition, % at 2.6 µM. 4,700 tested, 7.6% active;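 active means inhibition above a cutoff derived from the DMSO control wells, cut at about 30% in these data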
Numbers stand for hits. The list is not random: actives were taken first. Their share in the collection is about 3.4%.

`Brc1cccc(-c2cnc3ccc(NCCCN4CCOCC4)nn23)c1` gave FBW7 act inactive, MITF inh inactive, GPR151 activ inactive and TEAD-YAP block inactive.
Screening COc1ccc(CN2CCN(C(=O)c3ccccc3)CC2)cc1 returned FBW7 act inactive, MITF inh inactive, GPR151 activ inactive and TEAD-YAP block inactive.
`Clc1ccc(OCCCCN2CCNCC2)cc1` gave FBW7 act inactive, MITF inh inactive, GPR151 activ inactive and TEAD-YAP block inactive.
For CCCCNc1ncnc2c1cnn2-c1ccc(Cl)cc1 the results were FBW7 act inactive, MITF inh inactive, GPR151 activ inactive and TEAD-YAP block inactive.
`c1ccc(Oc2cccc(CN3CCN(Cc4ccncc4)CC3)c2)cc1` gave FBW7 act inactive, MITF inh 69.4, GPR151 activ inactive, TEAD-YAP block inactive, MITF inh conf inactive and AlphaScreen intf2 inactive.
`Cc1c(Cl)cccc1NC(=O)CC(NCc1ccccn1)C(=O)O` (stereo unspecified) gave FBW7 act inactive, MITF inh 90, GPR151 activ inactive, TEAD-YAP block inactive, MITF inh conf 62 and AlphaScreen intf2 100.
Cc1cc(C)c(OCCCNCCN(C)C)c(Br)c1 was read as FBW7 act inactive, MITF inh 55, GPR151 activ inactive, TEAD-YAP block inactive, MITF inh conf inactive and AlphaScreen intf2 inactive.
`O=C(N/N=C/c1cccc2cccnc12)c1ccncc1` gave FBW7 act inactive, MITF inh 95.8, GPR151 activ inactive, TEAD-YAP block inactive, MITF inh conf 112.0 and AlphaScreen intf2 100.3.
For COC1(OC)N=C(N)C2(C#N)C(c3cccc(C)c3)C12C#N (stereo unspecified) the results were FBW7 act inactive, MITF inh 52, GPR151 activ inactive, TEAD-YAP block inactive, MITF inh conf inactive and AlphaScreen intf2 inactive.
For COc1ccc(Br)cc1CN1CCCC(C(=O)N2CCCC2)C1 (stereo unspecified) the results were FBW7 act inactive, MITF inh 79.5, GPR151 activ inactive, TEAD-YAP block inactive, MITF inh conf inactive and AlphaScreen intf2 inactive.
For CC(C)=CCN1CCN(c2ccc(F)c(Cl)c2)C1=O the results were FBW7 act inactive, MITF inh inactive, GPR151 activ inactive and TEAD-YAP block inactive.
For O=C(Cc1c[nH]c2ccccc12)N1CCc2c(nc(N3CCCCC3)[nH]c2=O)C1 the results were FBW7 act inactive, MITF inh inactive, GPR151 activ inactive and TEAD-YAP block inactive.
Screening COc1cccc(CNC(=O)c2cc3ccc(-c4cn[nH]c4)nc3n2CCCO)c1 returned FBW7 act inactive, MITF inh inactive, GPR151 activ inactive and TEAD-YAP block inactive.
For CCCCN1C(=O)C(=O)N(CC(=O)Nc2ccc(C)c(Cl)c2)C1=O the results were FBW7 act inactive, MITF inh 66, GPR151 activ inactive, TEAD-YAP block inactive, MITF inh conf inactive and AlphaScreen intf2 inactive.
Cc1cc(Cl)cc(C)c1OCCOCCNC(C)(C)C was read as FBW7 act inactive, MITF inh 66.7, GPR151 activ inactive, TEAD-YAP block inactive, MITF inh conf inactive and AlphaScreen intf2 inactive.
Screening N#CCNC(=O)c1sc2ccccc2c1Cl returned FBW7 act inactive, MITF inh inactive, GPR151 activ inactive and TEAD-YAP block inactive.
`COc1ccc(CN2CCN(C(=O)c3ccc([N+](=O)[O-])cc3)CC2)cc1` gave FBW7 act inactive, MITF inh 60, GPR151 activ inactive, TEAD-YAP block inactive, MITF inh conf inactive and AlphaScreen intf2 inactive.
Screening CCOC(=O)c1ccccc1NC(=O)c1cccc(Br)c1 returned FBW7 act inactive, MITF inh inactive, GPR151 activ inactive and TEAD-YAP block inactive.
`O=C(OC1CCCCCCCCCCC1)c1ccccc1C(=O)c1ccccc1` gave FBW7 act inactive, MITF inh inactive, GPR151 activ inactive and TEAD-YAP block inactive.
CN(C)CC(C)(C)CNCC(O)COCc1ccc2c(c1)OCO2 (stereo unspecified) was read as FBW7 act inactive, MITF inh 57, GPR151 activ inactive, TEAD-YAP block inactive, MITF inh conf inactive and AlphaScreen intf2 inactive.
COc1cccc(CN2CCCCC2c2cccnc2)c1OC (stereo unspecified) was read as FBW7 act inactive, MITF inh 73.4, GPR151 activ inactive, TEAD-YAP block inactive, MITF inh conf inactive and AlphaScreen intf2 inactive.
Screening CCCOc1ccc(N)cc1N returned FBW7 act inactive, MITF inh 57, GPR151 activ inactive, TEAD-YAP block inactive, MITF inh conf 110, AS interf DR inactive and AlphaScreen intf2 inactive.
Screening CC(C)CC(CO)NC(=O)c1cnc2scc(-c3ccccc3Cl)n2c1=O (stereo unspecified) returned FBW7 act inactive, MITF inh inactive, GPR151 activ inactive and TEAD-YAP block inactive.
Cc1cc(C)c(CN2CCN(C3CCN(C(C)C)CC3)C(CCO)C2)cc1C (stereo unspecified) was read as FBW7 act inactive, MITF inh inactive, GPR151 activ inactive and TEAD-YAP block inactive.
For CCOc1ccc(CN2CCN(Cc3cc(OC)c(OC)cc3OC)CC2)cc1 the results were FBW7 act inactive, MITF inh 73.6, GPR151 activ inactive, TEAD-YAP block inactive, MITF inh conf inactive and AlphaScreen intf2 inactive.
`CCOC(=O)CN1CCC(Cn2cnc3ccccc32)CC1` gave FBW7 act inactive, MITF inh 79.2, GPR151 activ inactive, TEAD-YAP block inactive, MITF inh conf inactive and AlphaScreen intf2 inactive.
Screening COc1ccc(CN2CCN(Cc3ccncc3)CC2)cc1 returned FBW7 act inactive, MITF inh 57.1, GPR151 activ inactive, TEAD-YAP block inactive, MITF inh conf inactive and AlphaScreen intf2 inactive.
Cc1ccc(CNCc2ccc(Br)o2)cc1 was read as FBW7 act inactive, MITF inh inactive, GPR151 activ inactive and TEAD-YAP block inactive.
`CCCn1c(/C=N/Nc2nc3ccccc3[nH]2)nc2ccccc21` gave FBW7 act inactive, MITF inh inactive, GPR151 activ inactive and TEAD-YAP block inactive.
